NSD2 inh – inhibitors of human histone methyltransferase NSD2; 310,000 compounds, 0.54% hits; AID 743445; inhibition, % at 12.5 µM; NSD2 peptide methylation, AlphaScreen, 120 min; in the data active = inhibition above about 50%
RAD52 inh – blocks human RAD52 DNA annealing; P43351; recombinant RAD52 DNA annealing, FRET fluorescence; inhibition, % at 18.7 µM; 360,000 compounds, 0.46% hits;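 active = every replicate showing at least 50% inhibition; inconclusive = mean inhibition at least 50% but not in every replicate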
AF4-AF9 inh – blocks AF4 peptide binding to human AF9 | AID 651704 | inhibition, % at 10 µM | AlphaScreen, biotin-AF4 peptide binding to FLAG-AF9 | 350,000 compounds, 0.47% hits;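 active = every replicate reaching a set inhibition limit, whatever the replicate mean, cut at about 25% in these data; inconclusive = mean inhibition reaches that limit but some replicates miss it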;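 also: 0% = plate neutral control median and 100% = total signal loss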
Target sequence (P42568 whole entry, looked up): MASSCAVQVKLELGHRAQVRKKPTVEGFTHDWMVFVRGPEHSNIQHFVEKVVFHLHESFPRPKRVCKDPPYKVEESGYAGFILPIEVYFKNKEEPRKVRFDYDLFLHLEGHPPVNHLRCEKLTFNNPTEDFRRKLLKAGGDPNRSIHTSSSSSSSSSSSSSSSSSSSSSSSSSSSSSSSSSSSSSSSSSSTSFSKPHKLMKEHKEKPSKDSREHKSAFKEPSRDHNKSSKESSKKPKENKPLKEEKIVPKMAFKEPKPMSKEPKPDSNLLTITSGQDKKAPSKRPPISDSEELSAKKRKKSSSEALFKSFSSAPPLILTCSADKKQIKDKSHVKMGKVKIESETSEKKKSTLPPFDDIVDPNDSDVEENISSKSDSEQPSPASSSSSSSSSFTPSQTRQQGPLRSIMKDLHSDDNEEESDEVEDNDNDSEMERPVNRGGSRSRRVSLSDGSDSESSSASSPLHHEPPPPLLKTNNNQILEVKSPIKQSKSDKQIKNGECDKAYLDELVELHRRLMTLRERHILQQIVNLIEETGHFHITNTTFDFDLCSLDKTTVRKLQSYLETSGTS
miR122 inh – miR-122 inhibition in Huh7 cells. Huh7 miR-122 Renilla luciferase sensor, 48 h; neutral wells = 0, positive control = 100. activation (reporter increase), % at 12.5 µM. 340,000 compounds, 0.3% hits. AID 602342;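 active = mean replicate activation score at least 90 and every replicate individually at or above 90; inconclusive = only one of the two criteria met; inactive = neither criterion met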;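 also: higher luciferase means less miR-122 activity so hits act as miR-122 inhibitors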
Casp6 inh – blocks human caspase-6 cleavage activity | P55212 | purified caspase-6, Z-VEID-R110 cleavage fluorescence | inhibition, % at 12.5 µM | 350,000 compounds, 0.53% hits | AID 686996;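 active = mean inhibition across replicates at least about 35%, with every replicate also reaching that limit, limit read from the data; inconclusive = only one of the two criteria met; inactive = neither criterion met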;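 also: 0% = median of neutral control wells and 100% = no fluorescence left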
Active calls of the source: *; i = inactive; ? = inconclusive; · = no result given; ! = repeats disagree; [ ] = remark or other dose. Most compounds without a hit are left out; they make up all but 1.5% or so of the library.

SMILES	NSD2 inh	RAD52 inh	AF4-AF9 inh	miR122 inh	Casp6 inh
COc1ccc(NC(=O)Nc2ccc3c(c2)[C@@H]2C[C@H](CC(=O)N(C)C)O[C@@H](CO)[C@@H]2O3)cc1	·	-6.4	0.1	-0.7[16.7 µM]	-1.4
CO[C@H]1CN(C)C(=O)c2cc(NC(=O)C3CC3)ccc2OC[C@H](C)N(Cc2ccncc2)C[C@@H]1C	·	2.1	0.3	4.5[16.7 µM]	0.6
COc1ccc(N=Nc2cc(C)c(O)c(CN3CCCCC3)c2)cc1	24.8	-5.3	54.1*	-4.3	1.6
COc1ccc(NC(=O)Nc2ccc3c(c2)C(=O)N([C@H](C)CO)C[C@H](C)[C@H](CN(C)Cc2ccc(Cl)c(Cl)c2)O3)cc1	·	11.3	3.8	-7.4[16.7 µM]	-1.4
CCOC(=O)c1ccc(NC(=O)Nc2cccc(C)n2)cc1	-5.9	-9.2	0.3	1.0	-0.1
CC(C)c1cn(CC[C@H]2CC[C@@H](NC(=O)C3CCOCC3)[C@H](CO)O2)nn1	·	6.8	-13.3	·	6.7
CC1CCCC(NC(=O)c2ccc3c(SCC(=O)O)c4c(nc3c2)CCC4)C1C (configuration not stated)	·	-4.2	1.8	6.1	42.9*
O=C(COC(=O)/C=C/c1ccc(Br)o1)Nc1ccc2[nH]c(=O)[nH]c2c1	-0.3	-4.3	-0.2	·	0.0
O=C1C=CC(=O)N1Cc1ccccc1	·	-0.4	47.8*	-1.7	-4.0
CCCCCc1ccc(CC(=O)N2CCOCC2)cc1	-1.5	0.5	-3.5	1.3	50.3*
COCC(=O)OC1CCn2c1nc1c2C(=O)C(C)=C(NC(C)=O)C1=O (configuration not stated)	·	27.8	-6.8	·	99.4*
CC1=NN(S(=O)(=O)c2ccc(C)cc2)C(=O)c2ccccc2O1	-1.8	-6.2	-2.8	-1.5	1.7
O=C(CSc1nnc2ccccn12)NC(=O)c1ccccc1Cl	1.4	-12.4	-3.1	·	38.7*
Nc1c2c(nc3ccccc13)CCCC2	·	3.9	1.9	-0.6	4.2
O=S(=O)(NC(=NCc1ccccc1)c1ccc(F)cc1)c1ccc(Cl)cc1	-2.8	-8.7	-1.6	147.9*	-2.8
CCc1cccc(NC(=O)CCS(=O)(=O)c2ccc(Br)cc2)c1	9.4	-12.0	-5.2	19.4	71.5*
Cc1ccc(Sc2ccc(CN3CCCCC3)cc2[N+](=O)[O-])cc1	10.8	-4.1	29.1*	·	-0.7
Cc1noc(C)c1NC(=O)Nc1ccc2c(c1)CC(=O)N([C@H](C)CO)C[C@H](C)[C@@H](CN(C)C(=O)Nc1cccc3ccccc13)O2	·	·	0.8	-6.7[16.7 µM]	·
CN1C(=O)c2cc(NC(=O)Nc3ccc(Cl)cc3)ccc2OC[C@H]2O[C@@H](CC(=O)NCCN3CCCCC3)CC[C@H]21	·	41.4	6.0	1.7[16.7 µM]	-1.8
CCC(=O)N1[C@@H](C#N)[C@H](c2ccccc2-c2ccccc2)[C@@H]1CO	·	70.9*	-1.8	·	-2.6
O=C(CN1CCOCC1)N[C@H]1CC[C@H](CCNC(=O)C2CCC2)O[C@H]1CO	·	48.2	43.3*	3.2[16.7 µM]	-1.5
O=C(C[C@@H]1CC[C@H](NS(=O)(=O)c2ccccc2)[C@@H](CO)O1)NCCN1CCCCC1	·	6.4	-0.9	·	-10.7
C[C@@H]1CN([C@H](C)CO)C(=O)c2cc(N(C)C)ccc2O[C@H]1CN(C)Cc1ccc(-c2ccccc2)cc1	·	-4.9	49.6*	·	2.5
Cc1ccc2oc(C(=O)N(Cc3ccc(N(C)C)cc3)CC3CCCO3)c(C)c2c1 (configuration not stated)	20.3	-25.5	28.3*	·	-0.9
O=C(O)c1cnn2c1C(=O)N(Cc1cccs1)CC2	8.4	-18.4	-4.3	-0.7	63.7*
SMILES	NSD2 inh	RAD52 inh	AF4-AF9 inh	miR122 inh	Casp6 inh
CC1=C/C(=C(/c2cc(C)c(O)c(Br)c2)c2ccccc2S(=O)(=O)O)C=C(Br)C1=O	44.0	-40.7	46.8*	·	13.9
CCc1nnc(NC(=O)c2ccc(NS(=O)(=O)c3ccccc3)cc2)s1	2.2	·	·	211.6*	·
Cc1ccc(S(=O)(=O)c2cccc(S(=O)(=O)N3CCCC3)c2)cc1S(=O)(=O)N1CCCC1	0.3	·	·	110.4*	·
C[C@H]1CN([C@@H](C)CO)C(=O)c2cc(NC(=O)Cc3ccccc3)ccc2O[C@H]1CN(C)C(=O)Nc1ccc2c(c1)OCO2	·	·	-3.4	0.7[16.7 µM]	·
O=C(Cc1c(O)c2ccccc2oc1=O)c1ccc(F)cc1	1.3	-9.1	47.4*	-6.6	-0.7
COc1ccc(NS(=O)(=O)c2ccc(Cl)c(NC(=O)c3ccccc3F)c2)cc1	0.3	-9.7	-11.0	46.2	1.8
Cc1ccc(NC2=CC(=O)C(=O)c3ccccc32)c(C)c1	2.9	-3.7	1.5	-7.9	19.3
CCOC(=O)/C(C#N)=C/c1c(N2CCN(c3cccc(Cl)c3)CC2)nc2c(C)cccn2c1=O	·	-16.2	5.0	-0.2	52.7*
COCC(=O)N(C)C[C@@H]1Oc2ncc(-c3ccccc3OC)cc2C(=O)N([C@H](C)CO)C[C@H]1C	·	10.4	-14.5	2.7[16.7 µM]	1.4
COc1ccc(NS(=O)(=O)c2ccc3ccccc3c2)c2ncccc12	0.7	-25.8	3.9	104.3*	-3.4
CC(=O)N1CCN(c2ccccc2NC(=O)c2cccs2)CC1	-1.6	-16.7	2.4	2.2	-1.0
O=S(Cc1ccc(Cl)cc1)CC(O)(c1ccccc1)c1ccccc1 (configuration not stated)	-1.1	·	·	146.7*	·
COc1cccc(S(=O)(=O)N2C[C@@H]3N[C@H](C2)C3c2ccc(-c3cccc(C)c3)cc2)c1 (some centres not stated)	·	56.7*!	-4.1	·	0.7
COc1ccc(CNC(=O)CCS(=O)(=O)c2ccc(Br)cc2)cc1	5.8	-7.0	-3.4	3.3	57.3*
COc1ccc(OC)c(NS(=O)(=O)c2cccc3cccnc23)c1	-2.9	4.0	3.5	80.3	-0.2
CN(C)C(=O)[C@H]1[C@H](CO)[C@H]2Cn3c(cccc3=O)[C@H]2N1C(=O)C1CCCCC1	·	-40.1	-1.0	-5.0[16.7 µM]	-0.2
CCCCCOc1ccc(C2C(C(=O)c3ccc(C)o3)=C(O)C(=O)N2c2cc(C)on2)cc1 (configuration not stated)	1.1	-6.9	-2.3	-1.6	38.9*
O=C1ON=C(c2ccccc2)/C1=C\c1ccco1	13.7	i	-0.7	-2.3	35.9*
N#C/C(=C/c1ccco1)C(N)=S	-14.4	-55.3	-8.1	·	45.7*
CN(C)CCNC(=O)C(=O)Nc1cc2c3c(c1)CCC(=O)N3CCC2	3.6	2.7	-2.0	-10.9	-0.6
C[C@H]1CN([C@@H](C)CO)C(=O)Cc2cc(NC(=O)Cc3ccccc3)ccc2O[C@@H]1CN(C)Cc1ccc2c(c1)OCO2	·	2.5	3.9	-2.7[16.7 µM]	1.9
Cc1cccc(OCC(=O)Nc2ccc3c(c2)nc(CCN2CCCCC2)n3C)c1	4.6	9.1	5.0	·	-40.5
O=C(O)C1C2C=CC(C2)C1C(=O)Nc1ccc2c(c1)OCCO2 (configuration not stated)	·	·	·	1.6	·

Assay outcomes: PubChem, Broad Institute
